In publication PMC4081100, “A DNA-binding-site landscape and regulatory network analysis for NAC transcription factors in Arabidopsis thaliana” one finds binding signal data, which are given here for six sequences.

Common to all, as to assay: universal protein binding microarray (PBM); transcription factors of Arabidopsis thaliana; high values mean tight binding
In one experiment the target is T1, GST-ANAC092(1-176) (Arabidopsis thaliana, UniProt Q9FKA0 1-176).
T1 sequence: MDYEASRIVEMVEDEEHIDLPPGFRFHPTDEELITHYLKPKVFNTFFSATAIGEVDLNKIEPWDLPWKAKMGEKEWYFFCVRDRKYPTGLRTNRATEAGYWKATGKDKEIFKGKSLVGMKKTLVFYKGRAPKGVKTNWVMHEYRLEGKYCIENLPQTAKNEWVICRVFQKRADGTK
Conditions: protein: recombinant; tags: GST; chain copies: 2; dsDNA, one strand shown. The method in brief: (§1)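 Protein amounts were determined by A280 or anti-GST western blot after glutathione–Sepharose 4B purification of GST-tagged proteins induced in cells, with zinc acetate included for zinc-finger proteins. Duplicate runs at 200 to 500 nM final were done on custom all-10-mer Agilent 4 × 180K arrays made double-stranded by primer extension. The normalised enrichment score (E-score) over gapped and ungapped 8-mers is the measure of binding.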

In another experiment the target is GST-NTL6(1-168) (Arabidopsis thaliana, UniProt Q9SCK6 1-168). To be noted: protein: recombinant; tags: GST; chain copies: 2; dsDNA, one strand shown. The method in brief:
as §1

A further experiment deals with T2, GST-ANAC019 NAC domain (Arabidopsis thaliana, UniProt Q9C932 14-162).
T2 sequence: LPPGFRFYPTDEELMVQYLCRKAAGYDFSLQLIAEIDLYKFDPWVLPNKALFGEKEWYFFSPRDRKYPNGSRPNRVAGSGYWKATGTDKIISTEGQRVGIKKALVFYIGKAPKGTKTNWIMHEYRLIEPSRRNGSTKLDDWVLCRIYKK
Conditions: protein: recombinant; tags: GST; chain copies: 2; dsDNA, one strand shown. Put shortly: as §1

The next experiment has as its target T3, GST-ANAC055(1-171) (Arabidopsis thaliana, UniProt Q9LDY8 1-171).
T3 sequence: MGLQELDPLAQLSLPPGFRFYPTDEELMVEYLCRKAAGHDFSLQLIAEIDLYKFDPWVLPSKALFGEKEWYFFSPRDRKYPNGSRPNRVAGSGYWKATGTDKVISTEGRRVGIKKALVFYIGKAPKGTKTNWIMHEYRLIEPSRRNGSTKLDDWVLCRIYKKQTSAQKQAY
To be noted: protein: recombinant; tags: GST; chain copies: 2; dsDNA, one strand shown. The method in brief:
as §1

A further experiment concerns the target T4, GST-ATAF1 NAC domain (Arabidopsis thaliana, UniProt Q39013 7-158).
T4 sequence: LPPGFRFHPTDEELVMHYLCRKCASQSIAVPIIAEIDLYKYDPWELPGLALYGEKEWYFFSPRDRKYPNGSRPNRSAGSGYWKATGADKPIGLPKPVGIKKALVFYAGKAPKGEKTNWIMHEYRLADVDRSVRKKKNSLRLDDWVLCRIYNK
Conditions: protein: recombinant; tags: GST; chain copies: 2; dsDNA, one strand shown. Put shortly: as §1

Experiment [1] has as its target T5, GST-ANAC092(1-285) full length (Arabidopsis thaliana, UniProt Q9FKA0 1-285).
T5 sequence: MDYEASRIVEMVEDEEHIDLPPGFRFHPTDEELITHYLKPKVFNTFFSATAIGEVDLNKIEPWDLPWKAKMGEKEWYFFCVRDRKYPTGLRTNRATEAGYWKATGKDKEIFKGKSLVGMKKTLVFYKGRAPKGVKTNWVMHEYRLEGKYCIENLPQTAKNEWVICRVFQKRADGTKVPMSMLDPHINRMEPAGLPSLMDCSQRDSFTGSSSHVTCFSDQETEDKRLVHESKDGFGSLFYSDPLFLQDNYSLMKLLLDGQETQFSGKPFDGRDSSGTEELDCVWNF
Conditions: protein: recombinant; tags: GST; chain copies: 2; dsDNA, one strand shown. Put shortly:
as §1

A further experiment concerns the target T6, GST-NAP(1-166) (Arabidopsis thaliana, UniProt O49255 1-166).
T6 sequence: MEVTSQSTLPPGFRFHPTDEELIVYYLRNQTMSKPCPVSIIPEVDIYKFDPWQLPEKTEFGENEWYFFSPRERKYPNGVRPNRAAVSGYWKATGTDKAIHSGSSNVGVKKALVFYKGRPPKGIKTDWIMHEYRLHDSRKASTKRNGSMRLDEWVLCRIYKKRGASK
Conditions: protein: recombinant; tags: GST; chain copies: 2; dsDNA, one strand shown. The method in brief: as §1

For the next experiment, the target named is T7, GST-NST2(1-184) (Arabidopsis thaliana, UniProt Q9M274 1-184).
T7 sequence: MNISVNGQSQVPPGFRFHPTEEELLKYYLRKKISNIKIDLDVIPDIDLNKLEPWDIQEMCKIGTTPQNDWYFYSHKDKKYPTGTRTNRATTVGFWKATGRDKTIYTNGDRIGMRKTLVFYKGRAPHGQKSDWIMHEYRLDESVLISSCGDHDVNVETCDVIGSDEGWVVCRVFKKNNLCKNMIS
Conditions: protein: recombinant; tags: GST; chain copies: 2; dsDNA, one strand shown. The method in brief:
as §1

In the next experiment the target is T8, GST-SND1(1-203) (Arabidopsis thaliana, UniProt Q9LPI7 1-203).
T8 sequence: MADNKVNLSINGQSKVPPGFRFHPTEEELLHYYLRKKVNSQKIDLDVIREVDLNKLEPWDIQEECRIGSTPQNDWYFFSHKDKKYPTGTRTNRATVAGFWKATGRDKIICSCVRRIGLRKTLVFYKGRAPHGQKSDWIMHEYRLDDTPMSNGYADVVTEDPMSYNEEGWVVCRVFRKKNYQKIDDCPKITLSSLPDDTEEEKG
To be noted: protein: recombinant; tags: GST; chain copies: 2; dsDNA, one strand shown. The method in brief:
as §1

For a further experiment, the target named is T9, GST-VND3 NAC domain (Arabidopsis thaliana, UniProt Q9FH59 12-162).
T9 sequence: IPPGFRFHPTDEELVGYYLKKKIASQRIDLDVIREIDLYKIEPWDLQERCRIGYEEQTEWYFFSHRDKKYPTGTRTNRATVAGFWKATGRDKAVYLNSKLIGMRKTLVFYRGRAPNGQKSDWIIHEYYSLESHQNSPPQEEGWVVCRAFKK
Conditions: protein: recombinant; tags: GST; chain copies: 2; dsDNA, one strand shown. The method in brief:
as §1

For a further experiment, the target named is T10, GST-VND7 NAC domain (Arabidopsis thaliana, UniProt Q9C8W9 9-158).
T10 sequence: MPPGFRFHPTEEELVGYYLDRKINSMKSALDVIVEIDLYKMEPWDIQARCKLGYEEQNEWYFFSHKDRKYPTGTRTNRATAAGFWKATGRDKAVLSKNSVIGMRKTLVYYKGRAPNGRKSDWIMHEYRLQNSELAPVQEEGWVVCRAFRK
To be noted: protein: recombinant; tags: GST; chain copies: 2; dsDNA, one strand shown. Put shortly:
as §1

For the next experiment, the target named is GST-WRKY1(266-371) (Arabidopsis thaliana, UniProt Q9SI37 266-371). To be noted: protein: recombinant; tags: GST; dsDNA, one strand shown. The method in brief:
as §1

In another experiment the target is T11, GST-NTL8 NAC domain (Arabidopsis thaliana, UniProt Q9XIN7 14-156).
T11 sequence: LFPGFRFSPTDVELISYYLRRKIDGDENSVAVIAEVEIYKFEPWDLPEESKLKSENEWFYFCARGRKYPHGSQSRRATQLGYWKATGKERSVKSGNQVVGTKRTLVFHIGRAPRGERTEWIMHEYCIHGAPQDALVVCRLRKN
To be noted: protein: recombinant; tags: GST; chain copies: 2; dsDNA, one strand shown. The method in brief: as §1

Sequence of GST-NTL6(1-168) (Q9SCK6 1-168): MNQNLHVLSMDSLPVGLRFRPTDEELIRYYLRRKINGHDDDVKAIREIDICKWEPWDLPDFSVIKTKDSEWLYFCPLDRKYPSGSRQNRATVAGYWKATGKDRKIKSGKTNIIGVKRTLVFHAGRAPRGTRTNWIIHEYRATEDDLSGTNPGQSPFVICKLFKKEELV
Sequence of GST-WRKY1(266-371) (Q9SI37 266-371): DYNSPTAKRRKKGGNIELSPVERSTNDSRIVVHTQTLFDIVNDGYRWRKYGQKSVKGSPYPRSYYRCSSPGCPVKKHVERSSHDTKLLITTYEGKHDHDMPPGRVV

For AACGTAGA, the binding signal with GST-ANAC092(1-176) was found to be 0.21 E-score; with GST-NTL6(1-168) it was 0.145 E-score; with GST-ANAC019 NAC domain it was 0.0983 E-score; with GST-ANAC055(1-171) it was 0.226 E-score; in the experiment with GST-ATAF1 NAC domain, 0.163 E-score; in [1], 0.329 E-score. For the same sequence, the binding signal amounted to 0.0935 E-score with GST-NAP(1-166); 0.34 E-score in the experiment with GST-NST2(1-184); 0.408 E-score in the experiment with GST-SND1(1-203); 0.206 E-score with GST-VND3 NAC domain; 0.184 E-score in the experiment with GST-VND7 NAC domain; 0.317 E-score with GST-WRKY1(266-371).

Turning to CTACGTTA, the binding signal with GST-ANAC092(1-176) was 0.323 E-score; with GST-NTL6(1-168), 0.0691 E-score; with GST-ANAC019 NAC domain, 0.152 E-score; with GST-ANAC055(1-171), 0.144 E-score; with GST-ATAF1 NAC domain, 0.228 E-score; in [1], 0.382 E-score. Besides, the binding signal is 0.135 E-score with GST-NAP(1-166); 0.335 E-score with GST-NST2(1-184); 0.478 E-score in the experiment with GST-SND1(1-203); 0.24 E-score with GST-VND3 NAC domain; 0.164 E-score in the experiment with GST-VND7 NAC domain; 0.0835 E-score with GST-WRKY1(266-371).

For ATTACGTA, the binding signal with GST-ANAC092(1-176) was 0.459 E-score; with GST-NTL6(1-168), 0.201 E-score; with GST-ANAC019 NAC domain, 0.474 E-score; with GST-ANAC055(1-171), 0.438 E-score; with GST-ATAF1 NAC domain it was 0.404 E-score; in [1], 0.449 E-score. In addition, the binding signal with GST-NAP(1-166) was 0.47 E-score; in the experiment with GST-NST2(1-184) it was 0.331 E-score; with GST-NTL8 NAC domain, 0.134 E-score; in the experiment with GST-SND1(1-203), 0.44 E-score; in the experiment with GST-VND3 NAC domain, 0.468 E-score; with GST-VND7 NAC domain, 0.458 E-score. Further, the binding signal with GST-WRKY1(266-371) stood at 0.0642 E-score.

Consider TTACGGAA, for which the binding signal turned out to be 0.266 E-score with GST-ANAC092(1-176); 0.151 E-score with GST-NTL6(1-168); 0.455 E-score in the experiment with GST-ANAC019 NAC domain; 0.402 E-score with GST-ANAC055(1-171); 0.404 E-score with GST-ATAF1 NAC domain; 0.354 E-score in experiment [1]. The binding signal with GST-NAP(1-166) was determined as 0.413 E-score; with GST-NST2(1-184), 0.199 E-score; with GST-NTL8 NAC domain, 0.128 E-score; with GST-SND1(1-203) it was 0.405 E-score; with GST-VND3 NAC domain it was 0.442 E-score; in the experiment with GST-VND7 NAC domain it was 0.391 E-score. Also, in the experiment with GST-WRKY1(266-371), the binding signal stood at 0.126 E-score.

ACGTAACG: the binding signal was 0.423 E-score in the experiment with GST-ANAC092(1-176); 0.0652 E-score in the experiment with GST-NTL6(1-168); 0.436 E-score with GST-ANAC019 NAC domain; 0.389 E-score with GST-ANAC055(1-171); 0.348 E-score with GST-ATAF1 NAC domain; 0.438 E-score in [1]. The binding signal with GST-NAP(1-166) was 0.411 E-score; with GST-NST2(1-184) it was 0.272 E-score; with GST-NTL8 NAC domain, 0.118 E-score; in the experiment with GST-SND1(1-203), 0.415 E-score; with GST-VND3 NAC domain, 0.359 E-score; with GST-VND7 NAC domain it was 0.409 E-score. The binding signal in the experiment with GST-WRKY1(266-371) was found to be 0.078 E-score.

Turning to ACGCAAAG, the binding signal in the experiment with GST-ANAC092(1-176) worked out at 0.455 E-score; with GST-NTL6(1-168) it was 0.102 E-score; in the experiment with GST-ANAC019 NAC domain, 0.273 E-score; in the experiment with GST-ANAC055(1-171) it was 0.228 E-score; with GST-ATAF1 NAC domain it was 0.256 E-score; in experiment [1], 0.452 E-score. For the same sequence, the binding signal turned out to be 0.295 E-score with GST-NAP(1-166); 0.331 E-score with GST-NST2(1-184); 0.19 E-score with GST-NTL8 NAC domain; 0.407 E-score with GST-SND1(1-203); 0.374 E-score with GST-VND3 NAC domain; 0.346 E-score with GST-VND7 NAC domain. The binding signal with GST-WRKY1(266-371) is 0.16 E-score.
